Data as given in PubChem BioAssay (NCI).
Compounds without any hit were thinned out: in the full panel of roughly 83,000, 20% have a hit.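 Compound tested at a single concentration for 48 hours in 96-well plates; a percent growth value below 10 was scored as active.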 Activity calls are given as the source filed them.

Test system: NCI/ADR-RES ovarian
Experiment: NCI-60 one-dose screen, 48 h (100 = growth as untreated, 0 = no growth, -100 = all killed)
Details: 10 µM unless noted

Row | Compound | growth
1 | O=c1ccn(-c2ncnc3nc[nH]c23)cc1 | 97.6% (inactive)
2 | CCN(CC)c1ccc(CNc2ccnc3ccccc23)cc1 | 40% (inactive)
3 | COc1ccc(CN2CCc3c(Sc4ccccc4)nc(N)nc3C2=O)c(OC)c1 | 49.7% (inactive)
4 | COc1ccc(/C=C\c2cc(OC)c(OC)c(OC)c2)cc1OC(=O)c1cccc(Cn2cc(CCOC(=O)c3cccc(Cn4nnc5c4C(=O)c4ccccc4C5=O)c3)nn2)c1 | 11.5% (inactive)
5 | CCCCN(CCCC)C(=O)CC | 103% (inactive)
6 | O=C1Nc2ccc3c(c2/C1=C\c1cc2c(cc1Br)OCO2)OCO3 | 1.49% (active)
7 | O=C1/C(=C/c2ccccc2)CN(C(=O)CCN2CCC(=NO)CC2)C/C1=C\c1ccccc1 | 14.6% (inactive)
8 | COc1ccc2c(c1)[nH]c(=O)c1c3cc(OC)ccc3cn21 | 21.5% (inactive)
9 | COc1ccc(Nc2nc(N)nc3c2CCN(Cc2ccc(OC)cc2OC)C3=O)cc1 | 93.4% (inactive)
10 | Cn1ccc(=O)c(S(N)(=O)=O)c1 | 94.8% (inactive)
11 | Cc1cc(N/N=C/c2nc(-c3ccccc3)oc2C)c2cc(Br)ccc2n1 | 78.9% (inactive)
12 | Cc1nn(-c2ccc([N+](=O)[O-])cc2)c2ncnc(NCCc3ccccc3)c12 | 102% (inactive)
13 | CCN(CC)CCC(CNc1ccnc2cc(Cl)ccc12)c1ccc(Cl)cc1 (configuration not stated) | 23.4% (inactive)
14 | OC(c1cc2cc(Br)ccc2c2cc(Br)ccc12)C1CCCCN1 (configuration not stated) | -65.1% (active)
15 | C=C1CCC2C3(C)COC(c4c(OC)cccc4OC)OC3CCC2(C)C1C/C=C1/C(=O)OCC1O (configuration not stated) | 30.9% (inactive)
16 | COC(=O)c1cc2cc(-c3ccc(OC)cc3)cnc2[nH]1 | -35.6% (active)
17 | Cc1ccc(S(=O)(=O)n2cc(C(=O)C(=O)N3CCOCC3)c3ccccc32)cc1 | 75.1% (inactive)
18 | COc1ccc(-c2nc(/C=N/Nc3cc(C)nc4ccc(Cl)cc34)c(C)o2)cc1 | -74.7% (active)
19 | O=C1c2ccccc2-c2ccccc2C1(Cl)Cl | -44.2% (active)

Row | Compound | growth
20 | COc1ccc(-c2cn(-c3cccc(C(=O)/C=C/c4cc(OC)c(OC)c(OC)c4)c3)c(=O)[nH]2)cc1OC | 90.7% (inactive)
21 | CCCCCCCCCCCCNC(=O)[C@H]1CSC(c2ccsc2)N1 (some centres not stated) | -61.5% (active)
22 | COc1cc(C2NN=C3c4ccccc4CCC32)cc(OC)c1OC (configuration not stated) | 79.4% (inactive)
23 | CN1CCN(Cc2ccc(NC(=O)c3cncc(C#Cc4cnc(N)c5ccncc45)c3)cc2C(F)(F)F)CC1 | 71.8% (inactive)
24 | N=C(N)c1ccc(-c2ccc(-c3ccc4ccccc4c3)s2)cc1 | 98.8% (inactive)
25 | COc1cc(/C=C/C(=O)c2cccc(-n3cc(-c4cc(OC)c(OC)c(OC)c4)[nH]c3=O)c2)cc(OC)c1OC | 10.5% (inactive)
26 | N=C(N)c1ccc(-c2ccc(-c3ccc(-c4cccs4)s3)s2)cc1 | 98.6% (inactive)
27 | COc1ccc(-c2ccc(-c3ccc(C(=N)N)s3)s2)cc1Cl | 27.8% (inactive)
28 | O=c1[nH]c2ccc(Br)cc2c2c1C(c1ccc(Cl)cc1)c1c(ncn3nc(-c4ccco4)nc13)O2 (configuration not stated) | 88.2% (inactive)
29 | Cc1nc2ncccc2nc1Nc1ccc(S(=O)(=O)Nc2cncs2)cc1 | 98% (inactive)
30 | Cc1cc(N/N=C/c2nc(-c3ccccc3)oc2C)c2cc(Cl)ccc2n1 | -62.5% (active)
31 | Cc1nc2ncccc2nc1Nc1ccc(S(=O)(=O)Nc2ccccn2)cc1 | 98.2% (inactive)
32 | NC(=S)N/N=C1\CCCC(C(F)(F)F)C1 (configuration not stated) | 87.7% (inactive)
33 | Oc1ccc2cc(Br)ccc2c1-c1c(O)ccc2cc(Br)ccc12 | 56.2% (inactive)
34 | CCC(=O)Oc1ccc(/C(=C(/C)Cc2cccc(OC)c2)c2ccc(OCCN(C)C)cc2)cc1 | 100% (inactive)
35 | COC1=C(OC)C(=O)C(CCCCCCCCCC[P+](c2ccccc2)(c2ccccc2)c2ccccc2)=C(C)C1=O | 60.7% (inactive)
36 | O=C(CN1CCN(c2cc3c(cc2F)c(=O)c(C(=O)N/N=C/c2ccccc2O)cn3C2CC2)CC1)N/N=C\c1ccccc1O | 23.6% (inactive)
37 | COc1ccc(-c2ccc(-c3ccc(C(=N)N)cn3)s2)cc1OC | 108% (inactive)
